Screens: PubChem BioAssay, several laboratories
Hits are enriched below; roughly 3.1% of the tested compounds scored in any of these assays.
PREPL inh: PREPL enzyme inhibitors, primary screen, biochemical, fluorescence polarization; Prolyl endopeptidase-like (Homo sapiens), Q4J6C6; recombinant PREPL, fluorescence polarization activity-based probe; inhibition, % at 5.96 µM; 320,000 compounds, 0.68% hits; in the data active = inhibition above about 43%;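 note: 0% = enzyme with DMSO and 100% = wells lacking enzyme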
MEKK2 mut-MEK5: MEK5 binding signal on mutant MEKK2 PB1, primary screen, biochemical, multiplex bead flow cytometry, Alexa488-MEK5 | Alexa488-MEK5 binding to MEKK2 mutant | 290,000 compounds, 0.35% hits | AID 1530, 2009 | percent response, % at 10 µM; in the data active = percent response above about 24%, passing the limit was not always enough
ATG4B inh: ATG4B protease inhibitors, primary screen, biochemical, fluorescence, uHTS; Cysteine protease ATG4B (Homo sapiens), Q9Y4P1; ATG4B cleavage of LC3-PLA2, NBD-HPC fluorescence, 1 h; 340,000 compounds, 0.51% hits; inhibition, % at 8.33 µM; in the data active = inhibition above about 40%
Target sequence (Q9Y4P1 whole entry, looked up): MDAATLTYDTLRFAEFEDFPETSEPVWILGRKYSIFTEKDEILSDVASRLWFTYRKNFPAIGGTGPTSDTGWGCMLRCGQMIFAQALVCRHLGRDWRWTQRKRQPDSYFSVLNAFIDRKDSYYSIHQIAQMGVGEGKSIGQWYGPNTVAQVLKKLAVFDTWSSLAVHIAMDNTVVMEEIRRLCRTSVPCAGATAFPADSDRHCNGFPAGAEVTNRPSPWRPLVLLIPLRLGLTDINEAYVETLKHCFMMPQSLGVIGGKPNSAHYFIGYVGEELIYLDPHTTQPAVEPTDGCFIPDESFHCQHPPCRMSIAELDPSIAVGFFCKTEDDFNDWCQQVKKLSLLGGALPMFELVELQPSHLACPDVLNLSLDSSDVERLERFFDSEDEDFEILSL
MEKK3 PB1 HTS: modulators of MEKK3-MEK5 PB1 binding, primary screen, biochemical, wildtype MEKK3, multiplex bead flow cytometry, Alexa488-MEK5; Mitogen-activated protein kinase kinase kinase 3 (Homo sapiens), Q99759; bead-based flow cytometry, Alexa488-MEK5 binding to MEKK3; actives lie on both sides; 0 = blocked by unlabeled MEK5, 100 = vehicle; binding response (% of control), % at 10 µM; 290,000 compounds, 1.4% hits; AID 1529, 2009;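 active = binding response more than 3 SD above or below the average of its plate-row segment, actives on both sides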;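 note: Alexa488 bead fluorescence after subtracting the streptavidin-only scavenger bead signal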
MEKK2wt PB1 HTS: modulators of MEK5 binding to wildtype MEKK2, primary screen, biochemical, multiplex bead flow cytometry, Alexa488-MEK5 | 290,000 compounds, 1.1% hits | Mitogen-activated protein kinase kinase kinase 2 (Homo sapiens), Q9Y2U5 | binding response (% of control), % at 10 µM | Alexa488-MEK5 binding to MEKK2 WT; actives lie on both sides; in the data active = binding response below about 67% or above about 130%
UBC13 polyUb: UBC13 polyubiquitin chain formation inhibitors, primary screen, biochemical, TR-FRET, uHTS | Ubiquitin-conjugating enzyme E2 N (Homo sapiens), P61088 | inhibition, % at 20 µM | 330,000 compounds, 0.47% hits | AID 485273, 2010; in the data active = inhibition above about 45%, passing the limit was not always enough
Casp3 counter: CASP3 inhibitor validation, counterassay for project on UBE2N polyubiquitination blockers, biochemical, one dose; shares compounds with UBC13 polyUb; inhibition, % at 20 µM; 1,400 compounds, 4% hits; Recombinant caspase-3, Caspase-Glo 3/7 luminescence, 60 min;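 active = mean inhibition across replicates above about 26%, limit read from the data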;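 note: plate controls were DMSO with caspase-3 for no effect and DMSO wells lacking enzyme for full effect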
Target sequence (P42574 whole entry, looked up): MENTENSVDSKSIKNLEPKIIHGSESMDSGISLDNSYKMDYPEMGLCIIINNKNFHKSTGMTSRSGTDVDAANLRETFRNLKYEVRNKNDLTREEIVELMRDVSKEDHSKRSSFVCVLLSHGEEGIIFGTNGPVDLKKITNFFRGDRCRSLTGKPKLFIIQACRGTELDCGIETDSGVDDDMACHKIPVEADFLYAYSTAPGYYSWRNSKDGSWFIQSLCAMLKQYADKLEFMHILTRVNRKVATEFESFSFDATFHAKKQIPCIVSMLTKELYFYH
UBC13 confirm: UBC13 polyubiquitination inhibitors, single-point retest, confirmation, biochemical, TR-FRET, single concentration | shares compounds with UBC13 polyUb | inhibition, % at 10 µM | 1,400 compounds, 68% hits | AID 488859, 2010; in the data active = inhibition above about 45%
* hit, by the source's call; . = no result given.

SMILES | PREPL inh | MEKK2 mut-MEK5 | ATG4B inh | MEKK3 PB1 HTS | MEKK2wt PB1 HTS | UBC13 polyUb | Casp3 counter | UBC13 confirm
COc1ccccc1/C=C(/NC(=O)c1ccccc1)C(=O)NCCN1CCOCC1 | 4 | 0 | 6 | 101 | 105 | -5 | . | .
CC1CCN(c2c(NCC3CCC(C(=O)NCc4ccccc4)CC3)c(=O)c2=O)CC1 (stereo not given) | 2 | -2 | 16 | 110 | 100 | 6 | . | .
Cc1ccc(-n2c(C)cc(C(=O)COC(=O)C3=NNC(=O)CC3)c2C)cc1 | 10 | -4 | -6 | 98 | 99 | 2 | . | .
COC(=O)C1=C(C)N(Cc2ccccc2)C(=NCc2ccccc2)N[C@H]1c1cccc(C(F)(F)F)c1 | -28 | . | -6 | . | . | 76* | -3 | 82*
O=C(Nc1ccc(Cc2ccncc2)cc1)c1cccc([N+](=O)[O-])c1 | 12 | 2 | -6 | 109 | 106 | -6 | . | .
C#CCOCCOCCOCCNc1nc(N2CCN(C(=O)CCCCCCCCCCNC(=O)[C@H](CCCCN)n3cc(CCCC(=O)O)nn3)CC2)nc(N2CCN(C(=O)CCCCCCCCCCNC(=O)[C@@H]([C@H](C)O)n3cc(C)nn3)CC2)n1 | 18 | . | -39 | . | . | 54* | -1 | 32
CCOC(=O)Nc1ccc2c(c1)N(C(=O)CN1CCN(C)CC1)c1ccccc1S2 | -2 | 9 | -3 | 103 | 108 | 5 | . | .
CCCCn1c(N)c(N(CCOC)C(=O)C2CCN(S(=O)(=O)c3ccccc3)CC2)c(=O)[nH]c1=O | 5 | . | -7 | . | . | -4 | . | .
CCCCN(C)CCNC(=O)c1cc2c(-c3cccc(OC)c3)nn(C)c2s1 | -34 | 9 | -12 | 90 | 115 | 46* | 1 | 45
C/C(=N/NS(=O)(=O)c1ccc(CC(C)C)cc1)c1ccncc1 | -8 | 6 | 5 | 102 | 114 | -9 | . | .
C=C(Br)CN1[C@@H](Cc2ccccc2)[C@H](O)[C@@]23C=C[C@@H](C[C@@H]2S1(=O)=O)O3 | 1 | . | 2 | . | . | 3 | . | .
COc1ccc(N(CC(=O)NC2CCCC2)C(=O)Cn2nnc(-c3ccc(F)cc3)n2)cc1 | -2 | 0 | -3 | 104 | 103 | 4 | . | .
COc1ccccc1NC(=O)Nc1nc(C(C)(C)C)cs1 | -1 | -1 | 5 | 118 | 109 | 53* | -2 | 55*
Cc1ccc(N2C(=O)c3cccc4c(Oc5ccccc5[N+](=O)[O-])ccc(c34)C2=O)c(C)c1 | 2 | -2 | 7 | 104 | 108 | -4 | . | .
CCNC(=S)N=Nc1c(O)[nH]c2ccc(C(C)C)cc12 | 7 | 2 | -9 | 107 | 102 | 90* | 1 | 88*
Cc1ccc(C(C(=O)NC(C)(C)C)N(Cc2ccccc2)C(=O)c2snc(C(N)=O)c2N)o1 (stereo not given) | -8 | -4 | -4 | 84 | 85 | 71* | 5 | 66*
COc1ccnc2c1c(=O)n(Cc1ccc(F)cc1)c(=O)n2C | -13 | 2 | 2 | 100 | 100 | 57* | 0 | 67*
O=C(Nc1nnc(-c2ccc(Cl)cc2)o1)c1ccc(N2C(=O)CCC2=O)cc1 | 13 | -2 | 4 | 101 | 100 | -29 | . | .
COc1ccc(-c2cc(-c3cccs3)nc(OC)c2C#N)cc1OC | 2 | 11 | 1 | 102 | 100 | 50* | -2 | 44
CCOc1ccc(-c2[nH]ncc2Oc2cccc(OC)c2)c(O)c1 | 9 | -8 | 11 | 84 | 93 | 63* | 3 | 60*
CC(C)Cn1cc(C(=O)NCCCN2CCC(C)CC2)c2c3ccccc3n(C)c2c1=O | -6 | . | -6 | . | . | 76* | -4 | 50*
CCCCc1ccc(/C=C(\C#N)C(N)=S)s1 | . | 5 | 9 | 108 | 5.0* | 53* | 1 | 59*
CCc1ccc2oc(-c3ccc(OC)cc3)cc(=Nc3c(C)n(C)n(-c4ccccc4)c3=O)c2c1 | -9 | -15 | 11 | 88 | 84 | 1 | . | .
O=C(CN(Cc1ccc(F)cc1)C(=O)CNS(=O)(=O)c1ccc(Cl)cc1)NCC1CCCO1 (stereo not given) | -1 | -7 | -4 | 99 | 100 | -6 | . | .
O=C(COC(=O)/C=C/c1ccc2c(c1)OCO2)NCc1ccccc1 | -5 | . | -3 | . | . | -10 | . | .
COc1ccc(CNCCC(c2ccc(OC(C)C)cc2)C(C)C)cc1OC (stereo not given) | -1 | 6 | 5 | 104 | 114 | 17 | . | .
COc1ccc(OCC(=O)NNC(=S)NC(=O)c2ccc([N+](=O)[O-])cc2)cc1 | -2 | 3 | -12 | 102 | 100 | 60* | -1 | 31
CCC(C)(C)NC(=O)C(c1ccc(C)o1)N(Cc1ccc2c(c1)OCO2)C(=O)c1snc(C(N)=O)c1N (stereo not given) | 4 | -1 | -1 | 97 | 93 | 78* | -3 | 86*
COc1cccc(NC(=O)CN(C)C(C)C(=O)NC(=O)NC2CCCCC2)c1 (stereo not given) | 2 | . | 4 | . | . | 6 | . | .
